Test results as given in PubChem BioAssay AID1159580 (chemical genetic matrix, 2015).
About 2,000 (36%) of roughly 5,500 compounds were called active. Not shown: some 18% with an inconclusive outcome. Cut-off read from the data, not from the text of the source: active = normalized growth mostly below about 0.91 (no sharp cut-off); inconclusive = no clear call, values can overlap the other calls; inactive = mostly above about 0.92. Some of the results follow.

Assay: chemical genetic growth profiling, strain panel (AID 1159580);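 note: tested at 20 µM; growth read once vehicle control cultures reached saturation at 30 °C; 1 = growth at the plate median or of vehicle wells; lower values mean less growth of the strain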
Conditions: growth OD

Measured: normalized growth

CC1(C)C2CC[C@]3(C)C(C(=O)C=C4[C@@H]5C[C@@](C)(C(=O)O)CC[C@]5(C)CC[C@]43C)[C@@]2(C)CC[C@@H]1OC(=O)CCC(=O)O (stereo partly drawn)
inactive: S. cerevisiae deletion strains, locus YKL009W, strain mrt4, active compounds read low 0.975 | S. cerevisiae deletion strains, locus YKL068W, active compounds read low 0.986 | S. cerevisiae deletion strains, locus YKL085W, strain MDH1 (second series), active compounds read low 0.984 | S. cerevisiae deletion strains, locus YKL085W, strain MDH1, active compounds read low 0.984 | S. cerevisiae deletion strains, locus YKL160W, strain elf1, active compounds read low 0.938 | S. cerevisiae deletion strains, locus YKL190W, strain CNB1, active compounds read low 0.991 | S. cerevisiae deletion strains, locus YKR001C, strain vps1, active compounds read low 0.999 | S. cerevisiae deletion strains, locus YKR026C, strain gcn3, active compounds read low 0.987 | S. cerevisiae deletion strains, locus YKR091W, strain srl3, active compounds read low 0.989 | S. cerevisiae deletion strains, locus YLL001W, strain dnm1, active compounds read low 1 | S. cerevisiae deletion strains, locus YLL026W, active compounds read low 0.977 | S. cerevisiae deletion strains, locus YLL041C, strain sdh2, active compounds read low 0.982 | S. cerevisiae deletion strains, locus YLR027C, strain aat2, active compounds read low 1 | S. cerevisiae deletion strains, locus YLR039C, strain RIC1, active compounds read low 0.944 | S. cerevisiae deletion strains, locus YLR058C, strain SHM2, active compounds read low 0.986 | S. cerevisiae deletion strains, locus YLR102C, strain apc9, active compounds read low 0.996 | S. cerevisiae deletion strains, locus YLR221C, strain rsa3, active compounds read low 1 | S. cerevisiae deletion strains, locus YLR258W, strain gsy2, active compounds read low 0.98 | S. cerevisiae deletion strains, locus YLR262C, strain YPT6 (second series), active compounds read low 0.962 | S. cerevisiae deletion strains, locus YLR262C, strain YPT6, active compounds read low 0.91 | S. cerevisiae deletion strains, locus YLR268W, strain sec22, active compounds read low 0.998 | S. cerevisiae deletion strains, locus YLR320W, strain mms22, active compounds read low 0.999 | S. cerevisiae deletion strains, locus YLR330W, strain CHS5, active compounds read low 0.992 | S. cerevisiae deletion strains, locus YLR342W, strain FKS1 (second series), active compounds read low 0.995 | S. cerevisiae deletion strains, locus YLR342W, strain FKS1, active compounds read low 0.985 | S. cerevisiae deletion strains, locus YLR357W, strain rsc2, active compounds read low 0.967 | S. cerevisiae deletion strains, locus YLR370C, strain arc18, active compounds read low 0.967 | S. cerevisiae deletion strains, locus YLR371W, strain rom2, active compounds read low 1 | S. cerevisiae deletion strains, locus YLR384C, strain iki3, active compounds read low 0.983 | S. cerevisiae deletion strains, locus YLR418C, strain cdc73, active compounds read low 0.968 | S. cerevisiae deletion strains, locus YML016C, strain PPZ1, active compounds read low 1 | S. cerevisiae deletion strains, locus YML032C, strain rad52, active compounds read low 0.994 | S. cerevisiae deletion strains, locus YML120C, strain ndi1, active compounds read low 0.997 | S. cerevisiae deletion strains, locus YML124C, strain tub3, active compounds read low 1 | S. cerevisiae deletion strains, locus YMR058W, strain fet3, active compounds read low 1.04 | S. cerevisiae deletion strains, locus YMR078C, strain ctf18, active compounds read low 0.976 | S. cerevisiae deletion strains, locus YMR125W, strain sto1, active compounds read low 0.975 | S. cerevisiae deletion strains, locus YMR129W, active compounds read low 0.99 | S. cerevisiae deletion strains, locus YMR205C, strain PFK2, active compounds read low 0.97 | S. cerevisiae deletion strains, locus YMR223W, strain ubp8, active compounds read low 0.973 | S. cerevisiae deletion strains, locus YMR231W, strain pep5, active compounds read low 0.978 | S. cerevisiae deletion strains, locus YMR263W, strain SAP30, active compounds read low 1 | S. cerevisiae deletion strains, locus YMR307W, strain GAS1, active compounds read low 1.01 | S. cerevisiae deletion strains, locus YNL067W, strain RPL9B, active compounds read low 1.02 | S. cerevisiae deletion strains, locus YNL071W, strain lat1, active compounds read low 0.994 | S. cerevisiae deletion strains, locus YNL183C, strain NPR1, active compounds read low 0.991 | S. cerevisiae deletion strains, locus YNL209W, strain ssb2, active compounds read low 0.967 | S. cerevisiae deletion strains, locus YNL233W, strain BNI4, active compounds read low 1.03 | S. cerevisiae deletion strains, locus YNL248C, strain rpa49, active compounds read low 0.909 | S. cerevisiae deletion strains, locus YNL250W, strain rad50, active compounds read low 0.949 | S. cerevisiae deletion strains, locus YNL271C, strain bni1, active compounds read low 0.983 | S. cerevisiae deletion strains, locus YNL298W, strain CLA4, active compounds read low 0.997 | S. cerevisiae deletion strains, locus YNL307C, strain MCK1, active compounds read low 0.992 | S. cerevisiae deletion strains, locus YNL322C, strain KRE1 (second series), active compounds read low 0.979 | S. cerevisiae deletion strains, locus YNL322C, strain KRE1, active compounds read low 0.99 | S. cerevisiae deletion strains, locus YNR049C, strain mso1, active compounds read low 0.983 | S. cerevisiae deletion strains, locus YNR052C, strain pop2, active compounds read low 0.975 | S. cerevisiae deletion strains, locus YOL006C, strain TOP1, active compounds read low 1.04 | S. cerevisiae deletion strains, locus YOL012C, strain htz1 1.07 | S. cerevisiae deletion strains, locus YOL147C, strain pex11, active compounds read low 0.989 | S. cerevisiae deletion strains, locus YOR001W, strain rrp6, active compounds read low 1.03 | S. cerevisiae deletion strains, locus YOR061W, strain CKA2, active compounds read low 0.991 | S. cerevisiae deletion strains, locus YOR069W, strain VPS5, active compounds read low 0.982 | S. cerevisiae deletion strains, locus YOR070C, strain gyp1, active compounds read low 0.986 | S. cerevisiae deletion strains, locus YOR080W, strain dia2, active compounds read low 1.01 | S. cerevisiae deletion strains, locus YOR083W, strain WHI5, active compounds read low 0.891 | S. cerevisiae deletion strains, locus YOR106W, strain vam3, active compounds read low 0.896 | S. cerevisiae deletion strains, locus YOR136W, strain idh2, active compounds read low 0.998 | S. cerevisiae deletion strains, locus YOR144C, strain elg1, active compounds read low 1 | S. cerevisiae deletion strains, locus YOR184W, strain ser1, active compounds read low 0.96 | S. cerevisiae deletion strains, locus YOR231W, strain MKK1, active compounds read low 1.06 | S. cerevisiae deletion strains, locus YOR265W, strain rbl2, active compounds read low 0.974 | S. cerevisiae deletion strains, locus YOR270C, strain vph1, active compounds read low 0.867 | S. cerevisiae deletion strains, locus YOR290C, strain snf2, active compounds read low 0.96 | S. cerevisiae deletion strains, locus YOR316C, strain cot1, active compounds read low 0.992 | S. cerevisiae deletion strains, locus YPL051W, strain arl3, active compounds read low 0.966 | S. cerevisiae deletion strains, locus YPL055C, strain LGE1, active compounds read low 1.08 | S. cerevisiae deletion strains, locus YPL078C, strain atp4, active compounds read low 0.962 | S. cerevisiae deletion strains, locus YPL106C, strain sse1, active compounds read low 0.986 | S. cerevisiae deletion strains, locus YPL240C, strain hsp82, active compounds read low 0.978 | S. cerevisiae deletion strains, locus YPL241C, strain CIN2, active compounds read low 0.992 | S. cerevisiae deletion strains, locus YPL256C, strain CLN2, active compounds read low 1.05 | S. cerevisiae deletion strains, locus YPR119W, strain clb2, active compounds read low 0.992 | S. cerevisiae deletion strains, locus YPR141C, strain kar3, active compounds read low 0.999 | S. cerevisiae deletion strains, locus YPR163C, strain tif3, active compounds read low 0.983 | S. cerevisiae deletion strains, locus YPR167C, strain met16, active compounds read low 0.99 | S. cerevisiae deletion strains, strain wtn01, active compounds read low 0.976 | S. cerevisiae strains, strain wild type, active compounds read low 0.991
